# Assay results from PubChem BioAssay (NCATS).
# Several values for one entry are separate records, joined by “and”; a condition that tells them apart may be missing. Equal entries are not always repeated. Records with an inconclusive call do not appear. Unmarked numbers belong to inactive results. Activity calls are given as the source filed them. The call rests on the fitted dose curve; in most records, active means well fitted curve in either direction with a large enough effect (not every such curve was filed as active); inconclusive means small, poorly fitted or top-dose-only effect, or another doubt; inactive means flat fitted curve, though single readings scatter.
# Test: AP1 Signaling Pathway (AID 357)
# Details: ME-180 AP-1-bla reporter, EGF-induced, beta-lactamase ratio, 5 h; at 17.2 µM (top of the series)
# In short: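 ME-180 cells with beta-lactamase reporter under AP-1 response element, stimulated with EC50 EGF; compounds tested in titration series, 5 h at 37 °C. CCF4 substrate added 2.5 h at room temperature; 460/530 nm emission ratio gave %activity and AC50.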
# On the % scale 0 is the no-effect control and ±100 the full control effect.
row,SMILES,"activity change, negative = inhibition"
1,NC(N)=NC(=O)c1nc(Cl)c(N)nc1N,2.66% and -5.39%
2,N=c1nc(N2CCCCC2)cc(N)n1O,-4.3% and 1.82%
3,NNCCc1ccccc1,-1.06%
4,Clc1cccc(Cl)c1NC1=NCCN1,-0.203%
5,Nc1ccc(S(=O)(=O)Nc2ccnn2-c2ccccc2)cc1,1.79%
6,Cc1cnc(NC(=O)C2=C(O)c3ccccc3S(=O)(=O)N2C)s1,-12.9%
7,N#Cc1ccc(C(c2ccc(C#N)cc2)n2cncn2)cc1,-15.5%
8,O=c1n(CCCN2CCN(c3cccc(Cl)c3)CC2)nc2ccccn12,-7.19% and -2.29%
9,COc1ccc2nc(S(=O)Cc3ncc(C)c(OC)c3C)[nH]c2c1 (stereo not drawn),4.02% and -1.7%
10,Nc1nc2ccc(OC(F)(F)F)cc2s1,7.09% and 1.61%
11,CNC[C@H](O)c1cccc(O)c1,-10.2%
12,CN1CCN(CCCN2c3ccccc3Sc3ccc(C(F)(F)F)cc32)CC1,7.77% and 23.2%
13,CC(C[N+](C)(C)C)OC(N)=O (stereo not drawn),1.75%
14,NS(=O)(=O)c1cc2c(cc1Cl)NC=NS2(=O)=O,10.4% and 2.47%
15,N[C@@H]1CONC1=O,4.13% and -17.2%
16,C[C@]12CCC(=O)C=C1CC[C@@H]1[C@@H]2[C@@H](O)C[C@@]2(C)[C@H]1CC[C@]2(O)C(=O)CO,-3.8%
17,Cc1oncc1C(=O)Nc1ccc(C(F)(F)F)cc1,-20.4% and 3.89%
18,CCCCNc1cc(C(=O)O)cc(S(N)(=O)=O)c1Oc1ccccc1,2.74% and -1.68%
19,O=C1CCc2cc(OCCCCc3nnnn3C3CCCCC3)ccc2N1,-11%
20,Cc1[nH]c(=O)c(C#N)cc1-c1ccncc1,8.13%
21,Nc1nc2c(ncn2COCCO)c(=O)[nH]1,10.5% and -13.7%
22,Cc1ccc(N(CC2=NCCN2)c2cccc(O)c2)cc1,6.96% and 4.13% and 12.9%
23,Cc1ccccc1C(OCCN(C)C)c1ccccc1 (stereo not drawn),14.6%
24,C1COC(NC(C2CC2)C2CC2)=N1,-19.2% and -1.91%

# Same assay, conditions: ME-180 (cervical carcinoma) AP-1-bla reporter, EGF-induced, beta-lactamase ratio, 5 h; at 38 µM (top of the series)
row,SMILES,"activity change, negative = inhibition"
1,NC(N)=NC(=O)c1nc(Cl)c(N)nc1N,-2.62%
2,N=c1nc(N2CCCCC2)cc(N)n1O,2.17%
3,NC[C@H](O)c1ccc(O)c(O)c1,-15.3% and -4.21%
4,NNCCc1ccccc1,26%
5,Clc1cccc(Cl)c1NC1=NCCN1,4.79%
6,Nc1ccc(S(=O)(=O)Nc2ccnn2-c2ccccc2)cc1,4.55%
7,Cc1cnc(NC(=O)C2=C(O)c3ccccc3S(=O)(=O)N2C)s1,1.25%
8,CC(=O)Oc1ccccc1C(=O)O,8.53%
9,O=c1n(CCCN2CCN(c3cccc(Cl)c3)CC2)nc2ccccn12,-2.63%
10,NCCc1ccc(O)c(O)c1,2.68%
11,Nc1nc2ccc(OC(F)(F)F)cc2s1,-15%
12,Cn1cnc([N+](=O)[O-])c1Sc1ncnc2nc[nH]c12,8.24%
13,O=NN(CCCl)C(=O)NCCCl,3.21%
14,CNC[C@H](O)c1cccc(O)c1,-17.9%
15,CN1CCN(CCCN2c3ccccc3Sc3ccc(C(F)(F)F)cc32)CC1,29.9%
16,NS(=O)(=O)c1cc2c(cc1Cl)NC=NS2(=O)=O,-2.75%
17,CCCC(CCC)C(=O)O,10.8%
18,N[C@@H]1CONC1=O,6.67% and -0.268% and -2.74%
19,Cc1oncc1C(=O)Nc1ccc(C(F)(F)F)cc1,-1.93%
20,CCCCNc1cc(C(=O)O)cc(S(N)(=O)=O)c1Oc1ccccc1,-1.83%
21,O=c1[nH]cnc2[nH]ncc12,2.34%
22,O=C1CCc2cc(OCCCCc3nnnn3C3CCCCC3)ccc2N1,-14.1%
23,Cc1[nH]c(=O)c(C#N)cc1-c1ccncc1,-0.284%
24,Nc1nc2c(ncn2COCCO)c(=O)[nH]1,1.53%
25,CCOC(=O)C1=C[C@@]2(CC)CCCN3CCc4c(n1c1ccccc41)[C@H]32,94.5% [activator] (active)
26,Cc1ccc(N(CC2=NCCN2)c2cccc(O)c2)cc1,18%
27,NC(=O)c1cnccn1,5.47%
28,Cc1cn[nH]c1,13.5%
29,C1COC(NC(C2CC2)C2CC2)=N1,-23.4%
